PubChem BioAssay AID589 (National Center for Advancing Translational Sciences (NCATS), 2007)
Screen size: about 59,000 compounds; about 6,200 (11%) were called active. Inconclusive results (about 9%) are left out. Cut-off read from the data, not from the text of the source: active = max dye-equivalent concentration above about 10 nM; inconclusive = mostly about 1.1 nM to 9.6 nM; inactive = weaker than that. This excerpt belongs to a sample that is enriched for actives.

Assay: qHTS Assay for Spectroscopic Profiling in 4-MU Spectral Region
Conditions: compound autofluorescence, 340/450 nm, 4-MU equivalents; active compounds read high
Method in brief: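 Compounds in 100 mM Tris, pH 8.0, sat 15 min at room temperature before fluorescence was read at 340 nm excitation/450 nm emission; a per-plate six-point 4-MU standard curve converted signals to dye-equivalent concentration at each compound concentration.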

Max dye-equivalent concentration, inactive:
Cc1cc(Cl)c(S(=O)(=O)NCc2cccnc2)cc1OCC(N)=O
CCC1=C(C(=O)OC)C(c2cc(OC)ccc2OC)C(C#N)=C(N)O1 (stereo unspecified)
Cc1ccccc1NC(=O)CNc1ccccc1N1CCCCC1
Cc1cc(=O)n2c3c(cccc13)CCC2
COC(=O)c1ccccc1NC(=O)C1CCN(S(=O)(=O)c2cc(OC)ccc2OC)CC1
COCCCN1C(=O)C(=O)/C(=C(/O)c2ccc3c(c2)CC(C)O3)C1c1cccnc1 (stereo unspecified)
CC(C)CNS(=O)(=O)c1ccc(OCC(=O)Nc2ccc3c(c2)OCO3)c(Cl)c1
Cc1nc(NC(=O)C23CCC(C)(C(=O)O2)C3(C)C)sc1C (stereo unspecified)
CC1(C)C2CCC1(C)C(OC(=O)CCn1ccnc1)C2 (stereo unspecified)
COc1ccc(OCCCON2C(=O)c3ccccc3C2=O)cc1
COCc1nc2ccccc2n1Cc1ccccc1Br
Cn1cc(-c2nc3cnc(N4CCNCC4)nc3n(CCc3ccccc3)c2=O)c2ccccc21
Cc1cccc2cc(CN(Cc3ccc4c(c3)OCO4)Cc3nnnn3C3CCCC3)c(=O)[nH]c12
COCC(=O)N1CCC2(CCCN(c3ccccc3)C2)CC1
CNC(=O)Nc1cc(C(C)(C)C)no1
COc1ccc(-c2nnc(SC(C)C#N)o2)cc1 (stereo unspecified)
CC(C)(O/N=C(\C(=O)N[C@@H]1C(=O)N2C(C(=O)[O-])=C(C[n+]3ccccc3)CS[C@@H]12)c1csc(N)n1)C(=O)O
Cc1ccccc1-c1nnn(CC(=O)c2ccc(S(=O)(=O)N3CCCC3)cc2)n1
CCOC(=O)N1CCN(CC(=O)Nc2cc(C)nn2-c2nc3ccccc3s2)CC1
Cn1c(Cc2csc(N)n2)nnc1SC/C=C/c1ccccc1
COc1cccc2cc(C(C)N(CCCN3CCOCC3)C(=O)Nc3ccc(Cl)cc3)oc12 (stereo unspecified)
O=C(Nc1cccc(F)c1)N1CCC2(CC1)CCN(S(=O)(=O)c1ccccc1)CC2
COC(=O)[C@H](CCSC)NC(=O)Nc1ccc(OC)cc1
CCOCC(=O)Nc1sc2c(c1C(=O)OCC)CCCC2
COc1ccc(OCCCC(=O)Nc2nnc(C3CCCO3)s2)cc1 (stereo unspecified)
Cc1ccccc1NC(=O)NCc1ccco1
O=C(O)c1cccc(S(=O)(=O)NCCO)c1
COc1ccc(CCNS(=O)(=O)c2ccc(F)cc2)cc1OC
CC1CN(C2CCCCC2)c2nc3c(c(=O)n(C)c(=O)n3C)n2C1 (stereo unspecified)
CCn1c(COc2cccc(OC)c2)nnc1SCC(=O)N1CCOCC1
C[C@]1(O)CC[C@H]2[C@H]3CC=C4N5CCN=C5CC[C@@]4(C)[C@H]3CC[C@@]21C
O=C(COc1ccc2oc3c(c2c1)CCCC3)Nc1ccccn1
CCN1CCN(c2ncnc3c2oc2nc(C)c4c(c23)CC(C)(C)OC4)CC1
COc1cc(NS(=O)(=O)c2ccc(NC(C)=O)cc2)cc(OC)c1
CCOc1nc(OCC)nc(-n2cc(-c3ccccc3)nn2)n1
O=C(NCc1cn2ccsc2n1)Nc1cccc(Cl)c1
COc1ccc(Oc2ncc3nc(C)c(=O)n(-c4ccccc4)c3n2)cc1
CC(C)(C)n1nnc(CCc2nnn(C(C)(C)C)n2)n1
COCCNC(=O)c1ccccc1-c1nc(-c2ccccc2Cl)no1
COc1ccc(-c2nc(SCC(=O)N3CCOCC3)n[nH]2)cc1
Cc1nc(C)c(C(=O)Nc2ccc(C)c(F)c2)o1
COCCCNC(=O)c1ccc(CNS(=O)(=O)c2ccc(NC(C)=O)cc2)cc1
N#CCSc1nc2ccccc2c(=O)n1-c1ccccc1
CCOc1ccc(NC(=O)Nc2ccc(N(C)C(C)=O)cc2)cc1
CCOc1cccc(-n2nnnc2-c2ccc(OC)cc2)c1
Cc1cc(-n2nc(C)cc2C)n2ncc(-c3ccccc3)c2n1
O=C(Nc1ccc(Oc2ccccc2)cc1)c1ccco1
CCOc1cccc(NC(=O)CC#N)c1
COc1ccc(C(=O)Nc2ccc(S(=O)(=O)Nc3onc(C)c3C)cc2)cc1OC
COc1ccccc1N1CCN(C(=O)c2ccc(S(=O)(=O)N3CCCCC3)cc2)CC1
CC(C)(C)c1nc(NCC2CCCO2)c2nnn(Cc3ccccc3)c2n1 (stereo unspecified)
CNC(=O)CSc1nnnn1-c1ccc(C)cc1C
COc1ccc(CNC(=O)C2CCN(S(=O)(=O)N3CCOCC3)CC2)cc1
COC(=O)c1cc(Cl)c(NC(=O)c2ccco2)cc1OC
CCCCC[C@H](O)CCCC(=O)O
CCOc1ccccc1Nc1nnc(SCC(=O)Nc2cc(C)on2)s1
O=C1c2ccccc2C(=O)N1CCc1nn[nH]n1
Oc1c(C(c2ccccn2)N2CCOCC2)ccc2cccnc12 (stereo unspecified)
CCS(=O)(=O)N1CCC(C(=O)N2CCN(c3ccccc3)CC2)CC1
Cc1cc(NC(=O)CCC(=O)N(c2cccc(F)c2)C(C(=O)NC2CCCC2)c2ccncc2)no1 (stereo unspecified)
CC(C)Cc1ccc(S(=O)(=O)N2CCN(C(=O)c3ccco3)CC2)cc1
O=C1NC(=O)[C@@](Cc2ccccc2)(c2cccnc2)N1
CCOC(=O)c1cc(NC(=O)SCC(=O)O)c(C)nc1C
OCCN1CCN(CC/C=C2\c3ccccc3Sc3ccc(C(F)(F)F)cc32)CC1
CC(C)n1c(SCC(=O)Nc2ccccc2N2CCCCC2)nc2c1c(=O)n(C)c(=O)n2C
CCOC(=O)N1CCN(C(=O)c2ccc(S(=O)(=O)c3ccc(C)cc3)c(NC(C)=O)c2)CC1
Clc1ccc(Cc2nn3c(-c4ccncc4)nnc3s2)cc1
Cn1cccc1C(=O)N1CCC2(CC1)CN(c1cccc(-c3ccccc3)c1)C2
N#CNC1=NCN(CCc2ccccc2)CN1
COC(=O)[C@H](Cc1ccccc1)NC(=O)N1CC(C)OC(C)C1 (stereo partly specified)
Cc1ccc(-n2nc(-c3ccco3)cc2C(=O)NCc2cccnc2)cc1
CCOc1ccc2nc(NC(=O)CSc3nc4c(c(=O)n(C)c(=O)n4C)n3CC)sc2c1
CC(C)c1cc(CN(C)C)c(O)c(C(C)(C)C)c1
CC(=O)N=c1ncn(CC(COC(C)=O)OC(C)=O)c2nc[nH]c12 (stereo unspecified)
COc1ccc2c(c1)CCc1c(C(=O)N3CCCC3)noc1-2
CCN(CC)C(=O)CSc1nnc(-c2cnccn2)n1-c1ccc(C)cc1
COC(C)(C)[C@]12CC(O)(C(C)C)ON1[C@H]1CCCCC1N2O (stereo partly specified)
COc1ccc(OCc2ccc(-c3nc4ccccc4c(=O)n3N)o2)cc1
O=C(NCc1ccccn1)c1cnc2sccn2c1=O
Cc1ccc(S(=O)(=O)NCC(=O)N(CC(=O)NC2CCCCC2)Cc2ccco2)cc1
C=CCn1c(COc2ccccc2C)nnc1SCC(=O)O
Cn1nc(-c2ccc(N3CCOCC3)c(NC(=O)c3ccccc3)c2)c2ccccc2c1=O
O=C1c2cccnc2C(Nc2ccc(S(=O)(=O)N3CCCCCC3)cc2)N1Cc1ccccc1 (stereo unspecified)
CCOc1ccccc1N=C1NC(=O)CS1
O=C(Cn1c(=O)sc2ccccc21)Nc1ccc2c(c1)OCCO2

Max dye-equivalent concentration, active:
NC(=O)COc1ccc2c3c(c(=O)oc2c1)CCCCC3 26 nM
COc1cc2cc(CN(CCN3CCCC3)C(=O)Nc3ccccc3Cl)c(=O)[nH]c2cc1OC 250 nM
COCCn1c(=O)c(CCc2ccccc2)nc2cnc(N3CCNCC3)nc21 56 nM
CCOc1ccc(-c2nnc3ccc(SC)nn23)cc1 12 nM
Cc1cc(N2CCCCC2)nc2ccc(Cc3ccc4nc(N5CCCCC5)cc(C)c4c3)cc12 45 nM
Cn1c(=O)c2c(nc(N3CCCCCC3)n2CC(O)COc2ccc(Cl)cc2)n(C)c1=O (stereo unspecified) 38 nM
Cc1cccn2c(=O)c3cc(C#N)c(=NC(=O)c4cccnc4)n(CC4CCCO4)c3nc12 (stereo unspecified) 3400 nM
CCN1C(=O)/C(=C2\SC(N3CCCCC3)=NC2=O)c2ccccc21 18 nM
CC1CCc2c(sc(NC(=O)c3ccc(Cn4cc(Br)cn4)o3)c2C(N)=O)C1 (stereo unspecified) 100 nM
COCCn1nnnc1C(c1cc2ccc(OC)cc2[nH]c1=O)N1CCc2ccccc2C1 (stereo unspecified) 17 nM
COc1ccc2c(CC(=O)Nc3nnc(C4CC4)s3)coc2c1 11 nM
COc1ccc(OC)c2c(N)c(C#N)c(C(F)(F)C(F)(F)F)nc12 140 nM
Cc1nc2ccccc2c2oc(C(=O)NCC3CCCO3)cc12 (stereo unspecified) 12 nM
CCn1c(=N)c(C(=O)NCCCOC)cc2c(=O)n3cccc(C)c3nc21 12000 nM
COc1cc(OC)cc(C(=O)Nc2ccc(-c3nc4ccccc4o3)c(O)c2)c1 330 nM
CCOC(=O)N1CCN(CC(=O)c2ccc3c(c2)CCN3)CC1 12 nM
Cc1ccc2nc(NCCCNC(=O)c3cnccn3)c(C#N)cc2c1 160 nM
CCC1(C)Cc2c(sc3nc4n(c(=O)c23)CCCS4)CO1 (stereo unspecified) 47 nM
O=c1[nH]c(-c2ccccc2)c(-c2ccccc2)[nH]1 18 nM
O=c1oc2cc(O)ccc2cc1-c1ccc(F)cc1 95 nM
N#C/C=C1\Sc2ccccc2C(=O)N1CC(=O)N1CCN(S(=O)(=O)c2ccccc2)CC1 18 nM
